# Screening data: PubChem, several laboratories
# Sampled rows, rich in hits. Any-hit rate of the full collection: about 0.74%.
# Redox H2O2 prof – compounds producing H2O2 with reducing agent – biochemical, NIH compound library profiling, artefact control for MLSCN library redox annotation, primary screen | DTT-dependent redox cycling H2O2, phenol red/HRP absorbance; 100% = 100 µM peroxide control, 0% = buffer | activation, % at 10 µM | 0.03% of 200,000 active;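 active = activation of at least 50% relative to the plate's high and low controls in the primary single-dose screen; inactive = activation below 50%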;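 also: compound incubated with DTT at 0.8 mM final as the reducing agent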
# LYPLA1 inh – LYPLA1 (human) inhibition in PME1 counter-screen; O75608; recombinant LYPLA1, FP-Rh probe fluorescence polarization; inhibition, % at 5.9 µM; 0.16% of 320,000 active;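 active = inhibition above the mean of all tested compounds plus 3 SD, set per campaign, cut at about 14% in these data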;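 also: inhibitors block serine hydrolase probe labeling of LYPLA1 so polarization falls; 0% = enzyme with DMSO and 100% = wells lacking LYPLA1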
# p97 ATPase inh – human p97 ATPase inhibition; inhibition, % at 8 µM; recombinant p97 ATPase, Kinase-Glo ATP luminescence, 3 h; AID 1481; 0.42% of 220,000 active; P55072; in the data active = inhibition above about 15%;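 also: 0% = DMSO vehicle and 100% = wells lacking enzyme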
# Target sequence (P55072 whole entry, looked up): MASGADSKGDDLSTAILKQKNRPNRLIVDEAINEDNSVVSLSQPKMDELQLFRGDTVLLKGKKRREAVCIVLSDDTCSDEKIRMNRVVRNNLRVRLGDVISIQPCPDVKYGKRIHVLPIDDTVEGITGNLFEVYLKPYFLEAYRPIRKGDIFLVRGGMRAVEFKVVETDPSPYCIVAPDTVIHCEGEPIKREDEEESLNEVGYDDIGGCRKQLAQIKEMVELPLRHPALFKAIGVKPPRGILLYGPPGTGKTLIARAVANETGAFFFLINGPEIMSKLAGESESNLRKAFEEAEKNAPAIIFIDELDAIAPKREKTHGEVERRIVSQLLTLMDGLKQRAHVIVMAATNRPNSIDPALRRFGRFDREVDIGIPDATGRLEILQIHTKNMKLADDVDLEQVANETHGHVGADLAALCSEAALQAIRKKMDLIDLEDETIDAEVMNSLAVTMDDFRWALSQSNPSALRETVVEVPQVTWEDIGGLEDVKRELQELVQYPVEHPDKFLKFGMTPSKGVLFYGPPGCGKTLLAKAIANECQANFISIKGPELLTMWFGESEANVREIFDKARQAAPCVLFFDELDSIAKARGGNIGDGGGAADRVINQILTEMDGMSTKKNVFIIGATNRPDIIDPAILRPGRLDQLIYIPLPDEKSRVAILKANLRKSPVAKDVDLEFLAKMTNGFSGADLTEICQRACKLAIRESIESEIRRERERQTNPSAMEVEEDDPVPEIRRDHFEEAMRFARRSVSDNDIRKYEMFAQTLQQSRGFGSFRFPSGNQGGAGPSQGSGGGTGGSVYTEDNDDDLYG
# LYPLA2 counter – counter-screen for PME1 inhibitors: inhibitors of human LYPLA2. inhibition, % at 5.9 µM. O95372. 0.38% of 320,000 active. AID 2177. recombinant LYPLA2, FP-Rh probe fluorescence polarization;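 active = inhibition above the screen-wide mean plus 3 SD, limit set per campaign, cut at about 26% in these data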;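 also: 0% = LYPLA2 with DMSO and 100% = wells lacking LYPLA2 enzyme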
# LYPLA2 confirm – LYPLA2 (human) inhibition, confirmation counter-screen; inhibition, % at 5.9 µM; recombinant LYPLA2, FP-Rh probe fluorescence polarization; AID 2232; 72% of 1,100 active; shares compounds with LYPLA2 counter;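 active = mean inhibition across replicates above the hit cutoff set in the primary screen, cut at about 26% in these data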;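 also: blocked labeling of the enzyme by serine hydrolase FP-Rh probe lowers polarization; 0% = enzyme with DMSO and 100% = wells lacking LYPLA2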
# LYPLA2 gel ABPP – LYPLA2 (human) inhibition, late stage results | shares compounds with LYPLA2 counter | rhLYPLA2 in mouse brain proteome, gel ABPP FP-Rh | inhibition, % at 20 µM | 30% of 150 active;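 active = inhibition of LYPLA2 enzyme probe labeling above about 50%, limit read from the data; inactive = inhibition below that limit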;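 also: loss of FP-Rh probe labeling of the LYPLA2 gel band measured as band density; 0% = DMSO only control band and 100% = blank gel background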
# Active calls of the source: *; x = no result shown.
SMILES,Redox H2O2 prof,LYPLA1 inh,p97 ATPase inh,LYPLA2 counter,LYPLA2 confirm,others
Cc1ccc(CC(=O)N2CCN(c3ccc([N+](=O)[O-])cc3)CC2)cc1,x,3,x,17,x,
COc1cccc(/C=C2\Sc3ccc(C(=O)NCc4cccnc4)cc3N(C)C2=O)c1,0,-5,7,4,x,
CCCCc1cc(=O)oc2cc(OCC(=O)Nc3cccnc3)c(Cl)cc12,x,3,x,28*,14,
O=C(NCc1ccco1)c1ccc2[nH]c(=O)c(=O)[nH]c2c1,x,6,x,28*,0,
COc1ccc([C@H]2CC(=O)C=C(c3ccc(Cl)c(F)c3)C2)cc1,x,4,x,10,x,
COc1ccc(N2CCN(C(=O)C3CCN(S(=O)(=O)c4ccc(F)cc4)CC3)CC2)cc1,-3,1,-1,42*,45*,
C=CCc1ccccc1OCC(O)CN1CCN(CCN2C(=O)c3cccc4cccc(c34)C2=O)CC1 (centres undefined),0,5,-11,27*,37*,
CC(=O)NCCc1ccc(C(=O)Cn2cnc3ccccc3c2=O)cc1,x,2,x,29*,39*,
O=C1/C(=C/c2cccs2)SC(=S)N1NS(=O)(=O)c1ccccc1,x,-1,-1,-6,x,
O=S1(=O)c2ccccc2Nc2ccccc21,x,-5,x,-3,x,
O=C(Nc1ccc(N2CCN(c3ccc(C(F)(F)F)cn3)CC2)nc1)c1cccs1,x,-1,-3,-6,x,
O=C(O)c1cc(-c2cccc(Cl)c2)nc2nc(N3CCCCC3)sc12,0,-1,-4,-2,x,
CCOC(=O)C1=C(C)NC2=C(C1c1ccc([N+](=O)[O-])cc1)S(=O)(=O)c1ccccc12 (centres undefined),0,1,3,41*,38*,
Cc1noc(C)c1CSCC(=O)N1CCN(c2ccc([N+](=O)[O-])cc2)CC1,0,6,0,28*,25,
CCCOc1ccc(N2C(=O)CC(N3CCN(c4ccc([N+](=O)[O-])cc4)CC3)C2=O)cc1 (centres undefined),x,2,x,35*,36*,
CN1C(=O)CC(C(=O)Nc2ccc(F)cc2)SC1=Nc1ccc2c(c1)OCO2 (centres undefined),0,-1,0,9,x,
CCN(CC)S(=O)(=O)c1cccc(C(=O)OCC(=O)NCCN2C(=O)CSC2=O)c1,x,-1,x,1,x,
O=C(COc1ccc(Br)cc1)NNC(=S)NC(=O)c1ccccc1[N+](=O)[O-],0,0,8,33*,31*,
O=C(O/N=C/c1ccc2c(c1)OCO2)c1ccccc1Cl,-12,3,-6,26*,14,
COc1cccc(-c2cc(N3C(=O)Nc4ccccc4N3O)n[nH]2)c1,0,-1,-1,7,x,
COc1ccc(C(=O)NC(=S)N2CCN(c3ccc([N+](=O)[O-])cc3)CC2)cc1,0,-1,3,5,x,
Cc1ccccc1OCC(O)CN1CCN(CCN2C(=O)c3cccc4cccc(c34)C2=O)CC1 (centres undefined),1,-3,-1,39*,48*,
O=C(COc1ncnc2ccccc12)c1ccc(Cl)cc1,1,-2,-2,29*,24,
CC(=O)Oc1ccc(C(=O)N2c3ccccc3NC(=O)C2C)cc1 (centres undefined),x,1,x,1,x,
O=S(=O)(Nc1ccc(Br)cn1)c1ccc(Cl)s1,x,-2,x,5,x,
SMILES,Redox H2O2 prof,LYPLA1 inh,p97 ATPase inh,LYPLA2 counter,LYPLA2 confirm,others
COc1cccc(NC(=O)CN2C(=O)CSc3ccc(S(=O)(=O)N4CCCCC4)cc32)c1,x,-2,x,40*,38*,
Cc1cc(C)cc(NC(=O)CN2C(=O)COc3ccc(S(=O)(=O)N4CCCC4)cc32)c1,x,1,x,37*,33*,
COc1ccc(OC)c(-c2cc(C(=O)Nc3c(C)nn(Cc4ccc(Cl)cc4)c3C)no2)c1,0,12,2,44*,87*,LYPLA2 gel ABPP=45
Fc1ccc(CN2CCCN(Cc3nc(-c4ccc5c(c4)OCO5)no3)CC2)cc1,-1,-1,0,2,x,
O=C(CN1CCN(C/C=C/c2ccccc2)CC1)NCc1ccc(Cl)cc1,x,6,-2,42*,34*,
O=C(CSc1ccccn1)Nc1ccc2c(c1)C(=O)c1ccccc1C2=O,0,-3,1,-1,x,
COc1ccc(NC(=O)C(NC(C)=O)C(=O)Nc2ccc(F)cc2)cc1 (centres undefined),x,0,x,-1,x,
CC(C)NC(=O)NC(=O)COC(=O)c1cc(S(=O)(=O)N2CCCCC2)ccc1N1CCOCC1,x,1,x,27*,24,
NC(=O)c1nsc(C(=O)N(c2cccc(F)c2)C(C(=O)NCC2CCCO2)c2cccs2)c1N (centres undefined),0,-1,3,-3,x,
Nc1nc(N2CCN(C/C=C/c3ccccc3)CC2)nc2ccccc12,3,6,3,42*,39*,
COc1ccc(Cl)cc1NC(=O)c1ccccc1C,1,-5,3,-3,x,
Cc1cccn2c(=O)nc(SCC(=O)N3CCN(c4ccccc4)CC3)nc12,x,-2,x,4,x,
COc1ccc(NC2=NCCC(=O)N2Cc2cccs2)cc1,3,2,3,27*,21,
O=Cc1cn(CC(=O)N2CCc3ccccc32)c2ccccc12,-3,-1,3,3,x,
COc1ccc(N2CCN(c3oc(-c4ccco4)nc3C#N)CC2)cc1,-1,10,-7,22,x,
O=C(c1ccc(CS(=O)c2cccc(Cl)c2)o1)N1CCN(c2ccccn2)CC1 (centres undefined),x,0,x,-7,x,
O=C(COc1cccc(F)c1)NNC(=O)Cc1ccc(Br)cc1,x,-6,x,-2,x,
CC(/C=C/c1ccc(O)cc1)=N/O,1,-3,-1,-1,x,
Cc1ccc(C)c(S(=O)(=O)N2CCCCC2CCNC(=O)C(=O)NC2CC2)c1 (centres undefined),x,-1,x,5,x,
COc1ccccc1C(=O)N1CCN(Cc2ccc3c(c2)OCO3)CC1,-2,1,-6,2,x,
CCCCSCCCNC(=O)c1ccc(CS(=O)(=O)c2ccccc2OC)o1,x,2,x,9,x,
Cc1ccc(C=NNC(=O)C(NC(=O)c2ccccc2)c2n[nH]c(=O)c3ccccc23)cc1 (centres undefined),x,x,x,x,x,LYPLA2 gel ABPP=28
CCC(=O)C1CCCN(C(=O)c2ccc3nc(-c4cccc(OC)c4)oc3c2)C1 (centres undefined),x,8,x,29*,40*,
CN1CCN(CCCNC(=O)c2ccc3c(=O)n(CCc4ccccc4)c(=O)[nH]c3c2)CC1,x,-4,x,29*,1,
O=C1C(Cl)=C(N2CCC(C(=O)O)CC2)C(=O)c2ccccc21,x,2,7,40*,37*,
N#Cc1ccc(COC(=O)c2cnc3ccccc3n2)cc1,x,2,x,27*,27*,
O=C(O)CN1C(=O)/C(=C\c2cccc(OCc3ccccc3F)c2)SC1=S,x,0,x,0,x,
